Test results as given in PubChem BioAssay AID1272365 (Small Molecule Screening Facility, UW Madison, 2018).
Values joined by “and” are separate entries in the source; they are usually repeats but may differ in a detail not shown here. Identical values can stand only once. The campaign covered roughly 430,000 compounds. About 2,600 (0.6%) were called active. Shown is part of a subset that was picked to be rich in actives. A number with no mark means an inactive call. Rule as the data show it: active = inhibition mostly above about 37% (no sharp cut-off); inactive = mostly below about 20%.

What follows are compounds tested on PriA–SSB C-terminal tail interaction (Klebsiella pneumoniae) (assay: blocks PriA binding to SSB C-terminal tail, primary screen, biochemical, AlphaScreen (AID 1272365;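 also: plate controls were negative control peptide for no effect and reference peptide for full effect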)). Details: AlphaScreen SSBct-PriA binding, biotinylated peptide; at 33 µM, stronger effect = higher value.

SMILES	inhibition
COc1cn2c(cc1=O)C(=O)N(CCNC(=O)C1(c3ccc(Cl)cc3)CCCC1)CC2	-13% and -15%
Cc1cc(NC(=O)C(C)(C)CCl)n(-c2ncnc3c2cnn3-c2cccc(C)c2C)n1	11%
CNC(=O)NC(=O)C(C)N1CCN(C/C=C/c2ccccc2)CC1 (stereo not given)	7.15%
N#Cc1nccnc1N1CCC(CNC(=O)c2cc(=O)c3ccccc3o2)CC1	-11%
O=c1[nH]c(=S)[nH]c2sc3c(c12)CCC3	18%
O=S(=O)(CCc1ccccc1)NCC(O)c1ccoc1 (stereo not given)	-25%
Cc1c(N)nc(-c2ccccn2)nc1Cl	47.3%
O=[N+]([O-])c1ccc(C=NN2CCN(c3ccc(Cl)cc3)CC2)cc1	-20.9%
c1cncc(-c2nnc3sc(-c4cc5ccccc5o4)nn23)c1	-28%
O=C(C1CCCC1)N1CCc2ccc(NS(=O)(=O)CCc3ccccc3)cc21	5%
O=C(COc1ccc(F)cc1)Nc1ccc2c(c1)N(C(=O)c1ccco1)CC2	0%
O=C(c1ccccc1)c1ccccc1C(=O)N1CCC(Oc2ncccc2Cl)CC1	6%
COc1ccc2nc(N=C(N)NC(=O)N3c4ccccc4Sc4ccccc43)nc(C)c2c1	-5.89%
CC(C)Sc1ccc(C(=O)Nc2nc(-c3ccccn3)cs2)cc1	50.6%
Cc1ccc(SCCC(=O)Nc2cccc(Cl)c2Cl)cc1	-17% and -19%
O=C(NCc1ccco1)C(=O)Nc1c2c(nn1-c1ccc(F)cc1)CSC2	-7%
C=CCn1c(SCC(=O)N2CCOCC2)nc2scc(-c3ccccc3Cl)c2c1=O	-1%
O=C(NCC(F)(F)F)C1CCN(c2cc(-n3cncn3)ncn2)CC1	4%
O=C(c1ccccc1F)N1CCN(c2ccc(-c3cccnc3)nn2)CC1	-8% and -16%
COCCN1CCCc2ccc(NS(=O)(=O)c3ccc(C)c(Cl)c3)cc21	54% (active)

SMILES	inhibition
Cc1cc(NC(=O)CSc2nnc(CNC(=O)c3cccs3)o2)no1	-5%
CC1CCN(c2nc(-c3ccccn3)nc3ccccc23)CC1	102% (active)
O=C(c1cc(Cl)cc(Cl)c1)N1CCC(=O)N(C(COCc2ccccc2)Cc2ccccc2)CC1 (stereo not given)	44.6% (active)
CCOC(=O)c1c(C)n(-c2ccc(C)cc2)c2ccc(OCC(O)CNCc3ccco3)cc12 (stereo not given)	69% (active)
O=C(COc1ccc(Cl)cc1Cl)NCC(=O)N/N=C\c1cccs1	-6%
CC1CN(S(=O)(=O)c2ccc(C(=O)N(CCN(C)C)c3nc4cc5c(cc4s3)OCCO5)cc2)CC(C)O1 (stereo not given)	15%
CCCN(CCC)C(=O)Cn1c(=O)c2ccccc2n2c(=S)sc(-c3cccc(C)c3)c12	7%
Oc1c(CN2CCOCC2)ccc(CN2CCOCC2)c1O	-7.99%
CC(C)NC(=O)c1ccccc1Nc1c([N+](=O)[O-])cc(C(F)(F)F)cc1[N+](=O)[O-]	56% (active)
O=C(Nc1nc(-c2cc([N+](=O)[O-])cs2)cs1)C1CC1	16%
O=C(CSc1ccc(-c2ccc(-n3cccn3)cc2)nn1)Nc1ccc([N+](=O)[O-])cc1	-0.41%
CCc1ccc(S(=O)(=O)NCC(O)COc2ccc(OC)cc2)cc1 (stereo not given)	-7.77%
CCOCC(=O)NCc1ccc2c(c1)cc(C)n2C	0.95%
CCOC(=O)c1c(-c2ccc(F)cc2)csc1NC(=O)CSc1n[nH]c(N)n1	9%
Cc1ccc(NC(=O)CCc2csc(NC(=O)c3ccc(=O)[nH]c3)n2)cc1Cl	-9%
CN(C)CCN(C(=O)CCOc1ccccc1)c1nc2cc3c(cc2s1)OCO3	7%
O=C(c1ccccc1)c1sc(NC(=O)c2cc(-c3ccccc3)nc3ccccc23)nc1-c1ccccc1	10%
Cc1c(NC(=O)COc2cccc(OCCC(C)C)c2)c(=O)n(-c2ccccc2)n1C	-3%
NC(=O)C1CCN(C(=O)N[C@H]2CC(=O)N(c3ccc(F)cc3)C2)CC1	2%
CS(=O)(=O)Nc1c(Cl)c(Cl)c(Cl)c(Cl)c1Cl	3%

SMILES	inhibition
O=C(NN=Cc1cc(Cl)cc([N+](=O)[O-])c1O)c1cccc(S(=O)(=O)N2CCOCC2)c1	41.7% (active)
Cc1cc(SCC(=O)N2CCCc3ccccc32)n2ncc(-c3ccccc3)c2n1	-7%
COc1ccc(OCC(=O)NN=C(C)CC(=O)Nc2ccc(OC)cc2[N+](=O)[O-])cc1	-8.04%
O=C(NCCc1ccc(N2CCCC2)cc1)c1ccco1	-19%
Cc1ccc2cc(CCNC(=O)c3c(-c4ccccc4Cl)noc3C)c(=O)[nH]c2c1	4.89%
N#Cc1nccnc1O[C@H]1CCCN(C(=O)c2ccc3nc[nH]c3c2)C1	-19%
CCSc1ccc(C(=O)Nc2sc(-c3ccccc3)cc2C(N)=O)cc1	-22%
O=S(=O)(Cc1ccccc1)NCC1CCN(c2cnccn2)CC1	-1%
CCOC(=O)CSc1nc2cc(OC)c(OC)cc2c2nc(CCn3nc(C)cc3C)nn12	3%
Cc1ccc2cc(C)c(N3CCC(C)CC3)nc2c1	-34.6%
COc1cccc2cc(C(=O)Nc3ccc4nc(N5CCN(C)CC5)sc4c3)oc12	-6% (active)
Cc1ccc(OCc2nc(C#N)c(N3CCCC3)o2)cc1	-11.1%
CC(C)n1cnc2c(NCc3ccccc3)cc(OCC3CCN(C)CC3)cc21	53.1% (active)
c1ccc(-c2nc(-c3cnccn3)n[nH]2)nc1	125% (active)
Cc1cc(C(=O)NCC2CCCN2c2ccccc2)no1 (stereo not given)	0%
CCSc1ccccc1C(=O)N1CCN(c2ccc(-c3ccccn3)nn2)CC1	161% (active)
O=C(O)/C=C\C(=O)NCc1ccc2c(c1)OCO2	-5%
O=C(Cc1nnc(-c2ccc3ncccc3c2)o1)NCc1ccc(Cl)cc1	2%
C/C(=N/N=C1/NC(=O)CS1)c1ccccc1	-2%
NS(=O)(=O)c1ccc(CCNC(=O)C(=O)Nc2nc3ccccc3s2)cc1	-20%
